A selection: hits, their analogues and other compounds. The true share with any hit is near 14%.
NS1 inh: qHTS Assay for Inhibitors of Influenza NS1 Protein Function | Potency, µM (highest dose often 46.1 µM), for the others: at the top dose activity, positive = more growth | 270,000 compounds, 0.4% hits | AID 2326, 2010; calls by dose curve; note: potency is the fitted concentration of half-maximal effect; actives are rising curves; nearly all actives have a fitted effect of over 50% in size
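Recovery from NS1-induced slow growth read by OD600 in budding yeast switched to galactose assay medium (pH 6.0, -URA) at 1:100 dilution. Compound 23 nl per well; the matching strain lacking NS1 serves as control.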
Cycloheximide cs: Cycloheximide Counterscreen for Small Molecule Inhibitors of Shiga Toxin; max response, %; AID 2314, 2010; cell reporter, cycloheximide protein synthesis inhibition counterscreen; 300,000 compounds, 12% hits; in the data active = max response mostly above about 13%, no sharp cut-off; inactive = mostly below about 14%; note: read at 38.3 µM for the half of the compounds with a filed dose; 0% is about no effect
Shiga inhibitor: A qHTS for Small Molecule Inhibitors of Shiga Toxin; Vero cells, Shiga toxin protein synthesis inhibition reporter; 290,000 compounds, 9.2% hits; AID 2315, 2010; inhibition, % at 38.7 µM; in the data active = inhibition mostly above about 28%, no sharp cut-off; inactive = mostly below about 43%; note: 0% is about no effect
LmPK inhibitor: qHTS Assay for Inhibitors of Leishmania Mexicana Pyruvate Kinase (LmPK); purified LmPK, Kinase-Glo ATP luminescence, 1 h; AID 1721, 2009; 290,000 compounds, 0.37% hits; Potency, µM (series often up to 57.5 µM), for the others: at the highest dose activity change, negative = inhibition, hits mostly inhibitors; Q27686; note: potency is the fitted concentration of half-maximal effect; % is set by controls: 0 for no effect and ±100 for the full control effect
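Kinase-Glo luminescence read after 1 h RT reaction of 0.1 nM LmPK with 0.5 mM PEP and 0.1 mM ADP. Activity scaled between uninhibited and enzyme-free controls.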
Giardia FBPA inh: qHTS Assay for Inhibitors of Fructose-1,6-bisphosphate Aldolase from Giardia Lamblia | A8B2U2 | purified Giardia FBPA | Potency, µM (doses to about 59.6 µM), without a hit: at the highest dose activity, negative = inhibition, usual class: inhibitors | 290,000 compounds, 0.71% hits | AID 2451, 2010; note: potency is the fitted concentration of half-maximal effect; % is set by controls: 0 for no effect and ±100 for the full control effect; nearly all actives have a fitted effect of over 55% in size
Target sequence (A8B2U2 whole entry, looked up): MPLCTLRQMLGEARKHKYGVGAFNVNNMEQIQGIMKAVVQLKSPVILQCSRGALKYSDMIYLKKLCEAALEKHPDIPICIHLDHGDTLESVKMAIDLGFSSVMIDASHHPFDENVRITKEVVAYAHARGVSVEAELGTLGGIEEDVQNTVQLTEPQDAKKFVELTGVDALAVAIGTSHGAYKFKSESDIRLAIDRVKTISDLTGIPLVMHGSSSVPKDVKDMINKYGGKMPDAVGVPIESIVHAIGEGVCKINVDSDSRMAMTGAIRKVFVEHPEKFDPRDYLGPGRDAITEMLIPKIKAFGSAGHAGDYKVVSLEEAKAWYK
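Giardia FBPA (40 nM reagent) was preincubated 10 min at RT with compound (up to 57.5 uM final), then substrate plus GAPDH/TPI/NAD/arsenate coupling system with diaphorase/resazurin was added; resorufin fluorescence (525/598 nm) was read after 20 min.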
* = called active by the depositor; i = inactive; ? = inconclusive; · = not tested or not shown; [ ] = another dose, or the depositor's remark. Unless noted, calls come from the whole dose curve; as a rule, active = well fitted curve in the direction sought with a large enough effect; inconclusive = small, poorly fitted or top-dose-only effect, or another doubt; inactive = no such curve, though single readings can be large; an effect the other way counts as inactive or inconclusive.

SMILES | NS1 inh | Cycloheximide cs | Shiga inhibitor | LmPK inhibitor | Giardia FBPA inh
Cc1ccc(SC[C@H](CC(C)C)N2CCN(CCc3ccccc3)CCC2=O)cc1 | -37.1% | 52.2* | 42.8* | 2.9% | -2.4%
O=C(O)C1CC=CCC1C(=O)Nc1cccc([N+](=O)[O-])c1 (stereo unspecified) | -3.6% | -3.3 | 16.3 | -0.4% | 6.0%
Cc1ccc(C)c(CN2CCN(c3ncccn3)CC2)c1 | -2.6% | 1.9 | -2.5 | 0.0% | ?
COCCN1CN(S(=O)(=O)c2cccc(Cl)c2)c2nc3ccccc3nc21 | 5.8% | -3.6 | 2.5 | 2.7% | -1.7%
O=C(Oc1coc(CSc2ncccn2)cc1=O)c1cccs1 | · | 16.0* | 22.3 | 7.8% | 0.2%
FC(F)(F)c1cc(NC(=S)Nc2ccc3ccccc3c2)cc(C(F)(F)F)c1 | · | · | · | · | -0.2%
CSc1ccccc1OCc1cc(C(=O)N2CCNC(=O)C2)no1 | 0.8% | 13.0 | 31.2 | 1.7% | -2.1%
O=S(=O)(Nc1cccc2cccnc12)c1ccc(Br)cc1 | · | -3.1 | -11.3 | · | ?
O=C(Nc1ccc2nc(C3CC3)n(Cc3ccccc3)c(=O)c2c1)C1CC1 | 1.5% | 22.6* | 31.4* | -0.8% | 1.3%
O=C(N/N=C/c1ccoc1)c1ccc(Br)cc1 | 3.7% | 36.3* | 36.0* | -7.9% | 4.5%
COc1ccc(C2/C=C\CN(C(=O)C3CCCCC3)C(C)C(=O)N2Cc2ccc(F)cc2)cc1 (stereo unspecified) | · | -9.8 | -3.2 | · | -0.3%
Cc1cc(C)cc(OCC(=O)NNC(=S)NC(=O)C2CC2)c1 | -111.8% | 1.7 | -7.8 | -7.8% | ·
O=C(/C=C\Nc1cccc(F)c1)c1cccs1 | -20.2% | 39.6* | 42.1* | ? | 5.5%
CCOc1ccc(NC(=O)CCNC(=O)C2CCN(S(=O)(=O)c3ccccc3)CC2)cc1 | -2.6% | -1.9 | -4.5 | -10.7% | ·
COc1ccc(NC(=O)CSc2nccc(C)n2)cc1 | 2.2% | 6.3 | 2.0 | 0.0% | 2.2%
N#Cc1ccc(-n2c(-c3ccccc3)nnc2-c2ccccc2)cc1C#N | ? | 30.0* | 36.8 | 0.0% | -2.8%
Cc1onc(-c2c(F)cccc2Cl)c1C(=O)OCC(=O)NC1CC1 | · | -1.3 | 1.5 | -0.6% | 5.1%
NC(=NCc1ccco1)NC(=O)c1ccc(Cl)cc1 | -19.2% | 25.5* | 76.2* | -1.5% | 0.3%
CC(NC(=O)c1ccc2nc[nH]c2c1)c1ccccc1 (stereo unspecified) | 4.2% | -2.2 | -9.0 | -6.1% | 1.4%
COc1cccc([C@@H]2Oc3ccc(OC)cc3C[C@H]2O)c1 | · | · | · | · | 2.6%
Cc1ccc(C)c(OCc2cc(C(=O)N3CC[C@H](O)C3)no2)c1 | -4.1% | 34.4* | 92.1* | 2.4% | ·
O=C(CSc1nc2ccc(Nc3nc(N4CCOCC4)nc(N4CCOCC4)n3)cc2s1)Nc1ccccc1Cl | 11.6% | 10.3 | 12.6 | 7.4% | 8.6%
COc1ccc(CCNC(=O)CC(C)S(=O)(=O)c2ccc3c(c2)NC(=O)CO3)cc1OC (stereo unspecified) | -4.5% | -2.9 | -3.4 | 2.1% | 2.5%
COC(=O)c1sccc1NC(=O)c1c(Cl)cccc1Cl | 12.0% | -1.0 | 60.7 | 6.4% | 8.9%
COC(=O)c1sccc1NC(=O)Nc1ccccc1C | -18.3% | 5.9 | -19.1 | 1.1% | ·
SMILES | NS1 inh | Cycloheximide cs | Shiga inhibitor | LmPK inhibitor | Giardia FBPA inh
CCCCc1nc2cc(C(=O)N3CCCC(OCCC)C3)ccc2o1 (stereo unspecified) | -20.5% | 47.5* | 103.3* | -8.9% | ·
O=C(O)CCC(=O)Nc1sc2c(c1C(=O)Nc1ccccc1)CCCCC2 | · | 10.1 | 39.6* | 1.3% | -26.0%
CCOc1nc(C)ccc1-c1noc(-c2ccccn2)n1 | -30.3% | 25.8* | 34.4 | 0.4% | -0.4%
Nc1nnc(-c2cc3ccccc3oc2=O)s1 | · | 44.3* | 152.4* | -5.5% | -2.0%
Cc1ccc(Cn2c(CO)cnc2SCC(=O)Nc2ccc(C)c(Cl)c2)cc1 | · | 9.1 | 21.0 | · | ·
C=C(C)C(=O)Nc1nnc(-c2ccccc2C)s1 | 9.4% | 33.6* | 24.3 | 4.2% | -0.2%
CCOc1ccc(N(CC(=O)NCCc2ccccc2)S(=O)(=O)c2ccccc2)cc1 | 21.7% | -2.2 | -4.0 | 1.1% | 3.0%
Cc1c(Cl)cccc1NC(=S)NNS(=O)(=O)c1ccc([N+](=O)[O-])cc1 | ? | 4.3 | -11.4 | 4.3% | ·
Cc1ccccc1OCCCn1c(=O)sc2ccccc21 | -54.9% | 65.9* | 105.5* | 0.0% | ·
CCc1ccc(CNc2ccc3c(c2)ncn3CC)cc1 | -4.6% | 52.7* | 85.9* | -6.6% | 1.9%
O=C(c1cc(F)c(F)cc1Cl)N1CCCc2ccccc21 | -14.0% | -0.8 | -6.4 | 0.3% | -4.5%
O=C(Nc1nccs1)C1CCCN1/C=C/C(=O)C(F)(F)F (stereo unspecified) | 8.3% | 12.0 | 27.7 | -3.9% | ·
CCn1c(C)c(C)c2cc(C(=O)Nc3cccc(Cl)c3)ccc21 | 16.8% | 20.7* | 37.0 | 0.1% | -6.6%
O=C(CCCOc1ccc(Cl)cc1Cl)N1CCN(c2ccccn2)CC1 | -90.3% | -1.6 | 27.1 | 0.5% | -6.5%
CCCCC(=O)Nc1ccc(F)c(Cl)c1 | -36.1% | 16.1* | 28.8 | 2.2% | -8.9%
CCOC(=O)N1CCN(S(=O)(=O)c2ccc(C(=O)N(CCN(C)C)c3nc4ccc(CC)cc4s3)cc2)CC1 | -10.3% | 23.5* | 24.4 | -1.7% | -24.7%
COc1ccc(/C=N/NC(=O)c2ccc(-c3ccccc3)cc2)cc1O | 2.9% | 0.3 | 9.1 | 2.7% | 1.5%
COc1cccc([C@@H]2Oc3ccc(OC)cc3C[C@H]2OC(=O)NS(=O)(=O)c2ccc(C)cc2)c1 | · | · | · | · | -6.9%
COc1ccc(CNC(=O)c2ccc3ccccc3n2)cc1 | -22.9% | 25.8* | 63.5 | 2.4% | 7.4%
COc1ccc2oc(-c3ccc(NC(=O)c4ccc(N5CCOCC5)c([N+](=O)[O-])c4)cc3)nc2c1 | 7.3% | -2.8 | -2.6 | -4.7% | 2.3%
COc1cc(OC)cc(C(=O)NCC(=O)OCc2nc3ccccc3s2)c1 | -6.1% | 36.4* | 113.0* | 1.7% | -1.0%
FC(F)(F)Oc1ccc(Nc2nc3ccccc3o2)cc1 | -13.5% | 33.1* | 76.8* | 0.6% | -8.4%
C=CCNS(=O)(=O)c1ncnc2nc[nH]c12 | -1.4% | · | · | · | ·
CSc1ccccc1OCc1cc(C(=O)N(C)Cc2cnccn2)no1 | 1.2% | 51.6* | 110.2* | -0.2% | ·
